In all, about 52,000 compounds went through this assay and about 1,700 (3.3%) were called active. Only a selection was taken, and actives are over-represented in it overall. Values without a mark were called inactive. Cut-off read from the data, not from the text of the source: active = survival mostly below about 52% (no sharp cut-off); inactive = mostly above about 56%.

Survival data for 90 molecules are collected here from PubChem BioAssay AID463173 (ICCB-Longwood Screening Facility, Harvard Medical School, 2010).

The test concerns Wild type. Description: growth inhibition of S. aureus wild type versus tarO mutant, primary screen, teichoic acid synthesis inhibitors, RN4220, OD600 (AID 463173). Particulars: S. aureus RN4220 wild type/DeltatarO growth, OD600, 18 h, hits give low values, screened at 18.75 µg/mL (by protocol).
Regarding `CCc1ccc(NC(=O)[C@H](CSCc2ccccc2)N2Cc3ccccc3C2=O)cc1`, the survival was 79%.
As for `CCC(=O)N1c2ccc(S(=O)(=O)CCC(=O)NCc3ccccc3OC)cc2CC1C` (stereo not given), the survival was 87%.
Regarding `CCc1nnc2c3ccccc3nc(N3CCN(c4cc(Cl)ccc4C)CC3)n12`, the survival was 126%.
For the molecule `CCn1ccc2cc(S(=O)(=O)N3CCC(C(=O)NCc4ccc(F)cc4)CC3)ccc21`, the survival was 80%.
In the case of `CC(C)N(C(=O)c1cc2c(Cl)nc3ccccc3c2s1)C1CCCCC1`, the survival was -1% (active).
With `COc1ccc(C2=C(C)C(=O)N(Cc3ccc(C(=O)NCc4ccc(C)cc4)cc3)S2(=O)=O)cc1` the figure was 89%.
Consider `COC(=O)c1nnn(-c2cccc(C)c2)c1C(=O)OC`, for which the survival was 77%.
Take `COc1ccc(C2CC(=O)N(Cc3cccc(F)c3)c3ccccc3S2)cc1` (stereo not given): the survival is 9% (active).
`CC(C)(C)c1ccc(S(=O)(=O)Nc2ccc(O)c(Sc3nc4ccccc4s3)c2)cc1`: the survival was 3% (active).
With `Cc1ccc(-n2ncc3c(NC(C)c4ccccc4)ncnc32)cc1` (stereo not given) the figure was 73%; with `Cc1nc2nc(NC(=O)C(C)C)[nH]n2c(=O)c1Cc1ccccc1`, 88%; with `Cc1oc2ccc(O)c(CN(C)Cc3ccccc3)c2c1C(=O)Nc1ccccc1`, 105%.
For the molecule `O=C(/C=C\c1ccco1)Oc1cccc2cccnc12`, the survival is 1% (active).
In the case of `CCOc1ccccc1NC(c1nnc(-c2ccccc2)o1)c1ccc(F)cc1Cl` (stereo not given), the survival is 2% (active).
Consider `Cc1nnc(N2C(=O)c3oc4ccccc4c(=O)c3C2c2ccc(F)cc2)s1` (stereo not given), for which the survival is 79%.
As for `COc1ccc(-n2ccnc2SCC(=O)Nc2ccc(F)cc2F)cc1`, the survival was 143%.
As to `O=C(NC1CCCCC1)c1ccc(CSc2nc3cccnc3n2Cc2ccc(F)cc2)cc1`, the survival is 19%.
`Cc1cc2c(cc1NS(=O)(=O)c1ccc(Br)cc1)n(C)c(=O)c(=O)n2C`: the survival was 129%.
Turning to `COc1ccc(-c2cc(OC(=O)c3cccc(Cl)c3)c3c(C)oc(C)c3c(=O)c2)cc1OC`, the survival was 76%.
As to `CNC(=O)C1CCN(Cc2cc3ccccc3n2Cc2cccc(C)c2)CC1`, the survival was 81%.
Take `CCOC(=O)c1ccc(N2C(=O)c3n[nH]c(-c4ccco4)c3C2c2ccc(C)cc2)cc1` (stereo not given): the survival is 32%.
To `COc1ccc(CCNS(=O)(=O)c2cc(-c3onc(C)c3C)ccc2OC)cc1OC` belongs -3% (active).
In the case of `Cc1c(C(=O)Nc2cccc(-c3nc4ccccc4s3)c2)oc2ccccc12`, the survival was 98%.
Turning to `N#CC(C#N)C(CC(=O)c1ccccc1)c1ccc2c(c1)OCO2` (stereo not given), the survival was 111%.
In the case of `Cc1ccccc1C(=O)Nc1cccc(C(=O)OCc2cc(=O)n3c(C)csc3n2)c1`, the survival was 76%.
With `COc1ccc(NC(=O)c2cc3c(s2)-c2c(C)cccc2OC3)c(OC)c1`, the survival is 78%.
On to `Cc1ccc(Nc2c3c(nc4nc(-c5cccs5)nn24)CCCC3)cc1F`, for which the survival is -3% (active).
Take `Cc1ccccc1C(=O)Nc1cccc(OCc2cc(=O)n3cccc(C)c3n2)c1`: the survival was 90%.
For the molecule `CCOC(=O)c1cnc2ccc(Cl)cc2c1Nc1ccc(N2CCOCC2)cc1`, the survival is 0% (active).
On to `COc1ccc(C2c3c(n(C)c4ccccc34)C(=O)N2CC(=O)Nc2cccc(F)c2)cc1` (stereo not given), for which the survival is 85%.
Regarding `CCc1nc2c(cnn2-c2ccc(Cl)cc2)c(=O)n1-c1ccc(OC)c(Cl)c1`, the survival is 78%.
For `CN(C)c1ccc(CNC(=O)CCC(=O)N2Cc3ccccc3Oc3ncccc32)cc1`, the survival was 77%.
For `CCCCC(=O)OCc1cc(=O)n2nc(C3CC3)sc2n1`, the survival is 135%.
In the case of `Cc1ccc(-n2c(SCC(=O)c3ccccc3)nc3c([nH]c4ccccc43)c2=O)cc1`, the survival was -6% (active).
For `Oc1cccc(C(Nc2ccccn2)c2ccc3cccnc3c2O)c1Cl` (stereo not given), the survival is 76%.
Turning to `NC(=O)CSc1nsc(SCC(N)=O)n1`, the survival was 109%.
Regarding `COc1ccc(-c2cn3c(n2)sc2cc(C(=O)Nc4cc(OC)cc(OC)c4)ccc23)cc1`, the survival is 98%.
On to `COc1ccc(-c2nnn(CC(=O)Nc3sc4c(c3C#N)CCCC4)n2)cc1`, for which the survival was 109%.
As to `COc1ccc(-n2ncc3c(NC4CCCC4)ncnc32)cc1`, the survival is 129%.
To `COc1ccc(CCNC(=O)Cn2c(-c3ccc(F)cc3)cc(C(C)=O)c2C)cc1OC` belongs 54%; to `Cc1nc2nc(SCC(=O)NCCc3ccc(Cl)cc3)nn2c(C)c1Cc1ccccc1Cl`, 80%; to `CCc1nc(SCC(=O)O)c(C#N)cc1C`, 96%.
As for `CC(Sc1nc(-c2ccccc2)cc(C(F)(F)F)n1)C(=O)N1CCCC1` (stereo not given), the survival was 105%.
On to `CCOC(=O)c1cnc2ccc(C(=O)OC)cc2c1Nc1ccc(N2CCOCC2)cc1`, for which the survival is 115%.
In the case of `Cc1ccc(C(=O)c2cn(Cc3ccc(Cl)cc3)c3nc(C)ccc3c2=O)cc1`, the survival was 53%.
With `Cc1nc2c(C(=O)NCCc3ccccc3)cnn2c(C)c1Cc1c(F)cccc1Cl` the figure was 71%; with `Cc1ccc(OCCn2c(COc3ccc(Cl)cc3)nc3ccccc32)cc1`, 74%.
With `O=C(NCc1ccc(F)cc1)c1cc2c(s1)-c1ccccc1SC2` the figure was 50%; with `CCOc1ccc(-n2c(SC(C)C(=O)OC)nc3c([nH]c4ccccc43)c2=O)cc1` (stereo not given), -2% (active); with `Cc1ccc(N2CCN(S(=O)(=O)c3ccc(F)c(C(=O)Nc4ccc(Cl)cc4Cl)c3)CC2C)cc1` (stereo not given), -6% (active).
For the molecule `Cc1cccc(NC(=O)CSc2nccn2Cc2ccc(F)cc2)c1C`, the survival is 71%.
With `O=C(Nc1cccc(C(F)(F)F)c1)c1cc(-c2ccc(Cl)cc2)on1`, the survival was 83%.
With `O=c1c2ccccc2nc(N2CCN(c3cccc(Cl)c3)CC2)n1-c1ccccc1` the figure was 81%; with `Cc1cc(C)cc(OC(=O)c2cc(-c3ccc(Cl)cc3)on2)c1`, 87%.
`CCNC(=O)c1ccc(CSc2nc3cccnc3n2Cc2ccc(OC)cc2)cc1`: the survival was -3% (active).
With `CC(C)COc1ccc(C(=O)Nc2cc3nn(-c4ccccc4)nc3cc2Cl)cc1` the figure was 57%; with `COc1ccc(C(CC(=O)Nc2cc(OC)c(OC)c(OC)c2)N2Cc3ccccc3C2=O)cc1` (stereo not given), 65%; with `CCC(C)NC(=O)c1cc2n(n1)CCCN(Cc1ccc(C)cc1)C2=O` (stereo not given), 88%.
As for `CCc1cccc(-n2nnc(-c3nsc(NC(=O)c4cccs4)n3)c2C)c1`, the survival is -6% (active).
Take `CCOc1ccc(CN2C(=O)c3ccccc3Sc3ccc(C(=O)NC)cc32)cc1`: the survival was 78%.
With `COc1cc(NC(=O)CSc2ncc(S(=O)(=O)c3ccc(Br)cc3)c(=O)[nH]2)cc(OC)c1`, the survival is 84%.
With `CCOc1ccc(CNC23CN4CN(CN(C4)C2)C3)cc1`, the survival was 99%.
On to `CCS(=O)(=O)N1CCc2cc(C(=O)NC(C)c3ccccc3)ccc21` (stereo not given), for which the survival is 90%.
For `CCc1ccc(-n2c(Cc3ccccc3)nnc2SCc2nc(-c3cccs3)no2)cc1`, the survival was 99%.
Take `CCCCS(=O)(=O)c1oc(-c2cccs2)nc1S(=O)(=O)c1ccc(F)cc1`: the survival is 82%.
For the molecule `Cc1ccc(CCNC(=O)c2c(C)oc3nc(C)nc(N4CCOCC4)c23)cc1`, the survival is 124%.
With `O=c1oc2ccc(Br)cc2cc1-c1nc(-c2ccccc2)no1`, the survival is 66%.
Take `CC(=O)c1cc2c(cc1N/C(=N/S(=O)(=O)c1ccccc1)c1ccc(Cl)cc1)OCO2`: the survival was -2% (active).
Turning to `Cc1cccc(N(C)C(=O)Cn2cnc3nc4c(cc3c2=O)CCCC4)c1`, the survival was -1% (active).
With `COc1cc(C2C(=O)N(C3CCCCC3)CC(=O)N2CCC2=CCCCC2)ccc1OC(C)C` (stereo not given), the survival was 135%.
With `Cc1cccc(CS(=O)(=O)c2ncc(Cl)c(C(=O)NCc3ccccc3)n2)c1`, the survival is 27%.
For the molecule `Cc1ccccc1OCCn1c(CCNC(=O)C(C)(C)C)nc2ccccc21`, the survival was 75%.
For `O=C(COc1ccccc1)Nc1ccc2nc(SCCOc3ccccc3)sc2c1`, the survival was 94%.
For the molecule `Cc1ccc(-n2nnc3c(sc4nc(C)c(C)cc43)c2=O)cc1Cl`, the survival is 84%.
Take `N#CCCCn1c(=O)oc2ccccc21`: the survival is 84%.
For the molecule `COC(=O)c1c(NC(=O)COc2ccc(OC)cc2)sc2c1CCC(C)C2` (stereo not given), the survival is 86%.
In the case of `Cc1ccc(-c2nc(C)c(CCNS(=O)(=O)c3ccccc3F)s2)cc1`, the survival is 67%.
Take `CCCOc1cccc(C(=O)Nc2ccc(-c3nc4ccccc4s3)c(Cl)c2)c1`: the survival is 65%.
Regarding `O=C(Nc1ccc(N2CCOCC2)c(C(=O)O)c1)c1ccc(Br)cc1`, the survival was 0% (active).
To `Cc1ccc(C(=O)c2sc(Nc3ccc(F)cc3)c(C#N)c2N)cc1` belongs 108%; to `COc1cccc(NC(=O)Cn2c(=O)n(Cc3ccc4c(c3)OCO4)c(=O)c3oc4ccccc4c32)c1`, 80%.
As for `CCCCN1CC(c2nc3ccccc3n2CCCCOc2cc(C)cc(C)c2)CC1=O` (stereo not given), the survival is 14% (active).
With `Cc1nn(-c2ccccc2)c2sc(C(=O)Nc3ccccc3Br)cc12`, the survival was 7% (active).
Regarding `O=S(=O)(Nc1nc2n(n1)C(c1ccc(F)cc1)C=C(c1ccc(Cl)cc1)N2)c1ccccc1` (stereo not given), the survival is 57%.
As to `CCOc1cccc(C(=O)Nc2ccc(-c3nc4cc(C)cc(C)c4o3)cc2)c1`, the survival is 82%.
Regarding `CCc1ccc2oc(-c3cc(NC(=O)c4cccs4)ccc3Cl)nc2c1`, the survival was 12%.
With `CCOc1cc(-c2nc(-c3ccc(-c4ccccc4)nc3OCC)no2)cc(OCC)c1OCC` the figure was 60%; with `CCn1c(SCCOc2ccccc2F)nc2ccccc21`, -1% (active).
As to `CCOC(=O)c1sc2ccccc2c1S(=O)(=O)Nc1ccc(C(C)=O)cc1`, the survival is 90%.
Turning to `CCOc1ccc(C(=O)Nc2cc(-c3nc4ccccc4s3)ccc2OC)cc1`, the survival is 163%.
